# Reference: PubChem BioAssay (NCI)
# About 83,000 compounds went through this panel and 20% of them were active in at least one assay; those are over-represented in the sample as a whole.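 48-hour exposure, single concentration, 96-well plates; percent growth endpoint where 0 means no net growth. Active: below 10.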 A number with no mark means an inactive call. The source made the active and inactive calls.
# Tested on: HOP-92 NSCLC
# Experiment: NCI-60 one-dose screen, 48 h (100 = growth as untreated, 0 = no growth, -100 = all killed)
# Settings: 10 µM unless noted
row,SMILES,growth
1,CN(C(=O)CN1C(=O)/C(=C/c2ccco2)SC1=S)C1CCS(=O)(=O)C1 (stereo unspecified),102%
2,O=C(c1ccc(Cl)cc1)C1[C@H](c2ccccc2Cl)[C@@H](c2ccccc2)NC12C(=O)Nc1ccccc12 (stereo partly specified),-48% (active)
3,Cc1ccc(Nc2nnc(-c3c[nH]c4ccccc34)o2)c(C)c1,21.8%
4,Cc1ccccc1NC(=O)c1cccc(NC(=O)CCl)c1,70%
5,Clc1ccc(CNc2nc(SCCN3CCOCC3)nc3c2cnn3CC(Cl)c2ccc(Br)cc2)cc1 (stereo unspecified),48%
6,CCc1ccc(SC2c3cc(OC)ccc3Oc3nc(N)c(C#N)c(N)c32)cc1 (stereo unspecified),-38.5% (active)
7,O=C(N/N=C/c1ccc(B(O)O)s1)c1[nH]c2ccc(Br)cc2c1-c1ccccc1,-60.2% (active)
8,CCN1C(=O)N(CC)C2NNC(Sc3c(C(=O)O)c4ccccc4n(CC(C)C)c3=O)=NC21 (stereo unspecified),80.8%
9,COc1ccc(/C=C/c2nc3ccccc3c(=O)n2CC(=O)Nc2ccccc2)cc1,-0.34% (active)
10,COc1ccc2[nH]c(=O)c(CSc3ccccc3Nc3nccc(-c4ccc5c(c4)OCO5)n3)cc2c1,90.3%
11,Cc1ccc(Cl)cc1NC(=O)N/C(N)=N/c1nc2ccccc2s1,-23% (active)
12,COc1ccc(OC)c(Cn2cc(C#N)c(N)c2C(=O)c2ccc(Br)cc2)c1,55.7%
13,Cc1ccc(-c2cc(-c3ccccc3)[nH]c(=O)c2C#N)cc1,45.7%
14,Cc1ccc(C(C(=O)NC2CCCCC2)N(Cc2ccccc2Cl)C(=O)c2ccc(CN3CCOCC3)o2)o1 (stereo unspecified),91.3%
15,CN(C)c1ccc(/C=C/c2n(Cc3ccc4ccccc4c3)c3ccccc3[n+]2Cc2ccc3ccccc3c2)cc1,-67.2% (active)
16,Cc1nn(-c2ccccc2)c2nc(C)n(CC(=O)N/N=C/c3ccccc3O)c(=O)c12,62.5%
17,CC1=C(C)C(=O)C(N2CCSCC2)=CC1=O,89.5%
18,NC(=O)c1ccc(-c2ccc3ncnc(N4CCc5cc(F)c(Cl)cc54)c3c2)cn1,15.4%
19,Cn1ncc2c(N)nc(Oc3ccccc3-c3ccccc3)nc21,62.4%

row,SMILES,growth
1,C=CC[n+]1cccc2c3ccccc3ccc21,52.3%
2,COc1ccc2nc(NC(=O)c3ccc(N(C)C)cc3)sc2c1,112%
3,O=C(N/N=C/c1ccoc1)c1[nH]c2ccc(Br)cc2c1-c1ccccc1,-62.4% (active)
4,O=C(Nc1ccc(-c2ccc3c(c2)NC(=O)/C3=C\c2ccc[nH]2)cc1)Nc1ccc(Cl)c(C(F)(F)F)c1,46.9%
5,CN1C(=O)/C(=C/c2ccco2)S/C1=N/c1nccs1,114%
6,COc1cccc2nc(Nc3cccc(NC(=O)c4ccc(CN5CCN(C)CC5)c(C(F)(F)F)c4)c3)ccc12,-66.7% (active)
7,Fc1cccc(CNc2nc(SCCN3CCOCC3)nc3c2cnn3CC(Cl)c2ccc(Br)cc2)c1 (stereo unspecified),20.3%
8,CCCCNc1ccc2c3c(cccc13)C(=O)N(c1cccc(-c3nn(-c4ccccc4)cc3-c3nc4ccccc4s3)c1)C2=O,100%
9,N/C(=N\c1nc2ccccc2s1)NC(=O)Nc1ccccc1[N+](=O)[O-],-5.71% (active)
10,Cc1ccc(C(=O)Nc2cc(-c3ccncc3)cc(C(F)(F)F)c2)cc1C#Cc1cnc2cccnn12,31.7%
11,CCN1C(=O)N(CC)C2NNC(Sc3c(C(=O)O)c4ccccc4n(CCC(C)C)c3=O)=NC21 (stereo unspecified),49.4%
12,CC1=C(C(=O)OCc2ccccc2)C(c2ccc(N(C)C)cc2)n2c(nc3ccccc32)N1 (stereo unspecified),73.5%
13,COc1cc(/C=C/C(=O)c2cnn(-c3cc(=O)[nH]c4ccc(Br)cc34)c2C)cc(OC)c1OC,25.7%
14,S=C(Nc1ccc(OCc2nc3ccc(Cl)cc3[nH]2)cc1)NC1CCCCC1,-4.42% (active)
15,Nc1nn2c(-c3cc4cc(Br)ccc4oc3=O)ccnc2c1N=Nc1ccc(S(N)(=O)=O)cc1,83.2%
16,CCN(C(=O)CN1C(=O)/C(=C/c2ccco2)SC1=S)C1CCS(=O)(=O)C1 (stereo unspecified),103%
17,Cn1cc(Nc2ncnc(-c3ccc(N4CCCC4)c(C#N)c3)n2)cn1,97.6%
18,O=C1Nc2ccccc2/C1=C\c1ccc(OCC(=O)c2ccc(Br)cc2)cc1,75.5%
19,COc1cc(CNC(=O)C[C@H](C)CCC=C(C)C)ccc1OCc1cn(-c2ccc(Br)cc2)nn1,45.9%

# Tested on: NCI-H522 lung
# Experiment: as above
# Settings: 10 µM unless noted
row,SMILES,growth
1,CN(C(=O)CN1C(=O)/C(=C/c2ccco2)SC1=S)C1CCS(=O)(=O)C1 (stereo unspecified),15.4%
2,O=C(c1ccc(Cl)cc1)C1[C@H](c2ccccc2Cl)[C@@H](c2ccccc2)NC12C(=O)Nc1ccccc12 (stereo partly specified),-30.9% (active)
3,Cc1ccc(Nc2nnc(-c3c[nH]c4ccccc34)o2)c(C)c1,-30.4% (active)
4,Cc1ccccc1NC(=O)c1cccc(NC(=O)CCl)c1,-71.7% (active)
5,Clc1ccc(CNc2nc(SCCN3CCOCC3)nc3c2cnn3CC(Cl)c2ccc(Br)cc2)cc1 (stereo unspecified),48.5%
6,CCc1ccc(SC2c3cc(OC)ccc3Oc3nc(N)c(C#N)c(N)c32)cc1 (stereo unspecified),-8.76% (active)
7,O=C(N/N=C/c1ccc(B(O)O)s1)c1[nH]c2ccc(Br)cc2c1-c1ccccc1,-83% (active)
8,CCN1C(=O)N(CC)C2NNC(Sc3c(C(=O)O)c4ccccc4n(CC(C)C)c3=O)=NC21 (stereo unspecified),-32.3% (active)
9,COc1ccc(/C=C/c2nc3ccccc3c(=O)n2CC(=O)Nc2ccccc2)cc1,89.2%
10,COc1ccc2[nH]c(=O)c(CSc3ccccc3Nc3nccc(-c4ccc5c(c4)OCO5)n3)cc2c1,66.1%
11,Cc1ccc(Cl)cc1NC(=O)N/C(N)=N/c1nc2ccccc2s1,-61.9% (active)
12,COc1ccc(OC)c(Cn2cc(C#N)c(N)c2C(=O)c2ccc(Br)cc2)c1,-29% (active)
13,Cc1ccc(-c2cc(-c3ccccc3)[nH]c(=O)c2C#N)cc1,74.9%
14,Cc1ccc(C(C(=O)NC2CCCCC2)N(Cc2ccccc2Cl)C(=O)c2ccc(CN3CCOCC3)o2)o1 (stereo unspecified),78.7%
15,CN(C)c1ccc(/C=C/c2n(Cc3ccc4ccccc4c3)c3ccccc3[n+]2Cc2ccc3ccccc3c2)cc1,-69.1% (active)
16,Cc1nn(-c2ccccc2)c2nc(C)n(CC(=O)N/N=C/c3ccccc3O)c(=O)c12,6.39% (active)
17,CC1=C(C)C(=O)C(N2CCSCC2)=CC1=O,94.3%
18,NC(=O)c1ccc(-c2ccc3ncnc(N4CCc5cc(F)c(Cl)cc54)c3c2)cn1,94.1%
19,Cn1ncc2c(N)nc(Oc3ccccc3-c3ccccc3)nc21,22.2%

row,SMILES,growth
1,C=CC[n+]1cccc2c3ccccc3ccc21,27.1%
2,COc1ccc2nc(NC(=O)c3ccc(N(C)C)cc3)sc2c1,67.7%
3,O=C(N/N=C/c1ccoc1)c1[nH]c2ccc(Br)cc2c1-c1ccccc1,-82.2% (active)
4,O=C(Nc1ccc(-c2ccc3c(c2)NC(=O)/C3=C\c2ccc[nH]2)cc1)Nc1ccc(Cl)c(C(F)(F)F)c1,-15.1% (active)
5,CN1C(=O)/C(=C/c2ccco2)S/C1=N/c1nccs1,100%
6,COc1cccc2nc(Nc3cccc(NC(=O)c4ccc(CN5CCN(C)CC5)c(C(F)(F)F)c4)c3)ccc12,-87% (active)
7,Fc1cccc(CNc2nc(SCCN3CCOCC3)nc3c2cnn3CC(Cl)c2ccc(Br)cc2)c1 (stereo unspecified),36.8%
8,CCCCNc1ccc2c3c(cccc13)C(=O)N(c1cccc(-c3nn(-c4ccccc4)cc3-c3nc4ccccc4s3)c1)C2=O,99.1%
9,N/C(=N\c1nc2ccccc2s1)NC(=O)Nc1ccccc1[N+](=O)[O-],-50.1% (active)
10,Cc1ccc(C(=O)Nc2cc(-c3ccncc3)cc(C(F)(F)F)c2)cc1C#Cc1cnc2cccnn12,33.1%
11,CCN1C(=O)N(CC)C2NNC(Sc3c(C(=O)O)c4ccccc4n(CCC(C)C)c3=O)=NC21 (stereo unspecified),-21.7% (active)
12,CC1=C(C(=O)OCc2ccccc2)C(c2ccc(N(C)C)cc2)n2c(nc3ccccc32)N1 (stereo unspecified),8.11% (active)
13,COc1cc(/C=C/C(=O)c2cnn(-c3cc(=O)[nH]c4ccc(Br)cc34)c2C)cc(OC)c1OC,-89.1% (active)
14,S=C(Nc1ccc(OCc2nc3ccc(Cl)cc3[nH]2)cc1)NC1CCCCC1,-21.4% (active)
15,Nc1nn2c(-c3cc4cc(Br)ccc4oc3=O)ccnc2c1N=Nc1ccc(S(N)(=O)=O)cc1,93.3%
16,CCN(C(=O)CN1C(=O)/C(=C/c2ccco2)SC1=S)C1CCS(=O)(=O)C1 (stereo unspecified),47.5%
17,Cn1cc(Nc2ncnc(-c3ccc(N4CCCC4)c(C#N)c3)n2)cn1,8.98% (active)
18,O=C1Nc2ccccc2/C1=C\c1ccc(OCC(=O)c2ccc(Br)cc2)cc1,61.4%
19,COc1cc(CNC(=O)C[C@H](C)CCC=C(C)C)ccc1OCc1cn(-c2ccc(Br)cc2)nn1,41.6%
